What all share (format): functional
Experiment [1] deals with Plasmodium falciparum. Briefly: GSK_TCMDC: Inhibition of Plasmodium falciparum 3D7 in whole red blood cells, using parasite LDH activity as an index of growth. Test compounds present at 2uM.
Experiment [2] relates to Plasmodium falciparum. Briefly: GSK_TCMDC: Inhibition of Plasmodium falciparum Dd2 in whole red blood cells, using parasite LDH activity as an index of growth. Test compounds present at 2uM.
For experiment [3], the system named is HepG2. Briefly: GSK_TCMDC: Percent inhibition of human HepG2 cell line. Test compounds present at 10uM.

For `O=C(Nc1cccc(F)c1)c1ccc(C(=O)NC2CCN(CC3CCCCC3)CC2)cc1.O=C(O)C(F)(F)F`, the Inhibition in experiment [1] was determined as 96%; in experiment [2], 16%; in experiment [3], 22%.
Turning to `CCOC(=O)C(Oc1ccc2ccccc2c1)C(=O)OCC`, the Inhibition in experiment [1] amounted to 98%; in experiment [2], 0%; in experiment [3], 8%.
For `COc1ccc(NC(=O)N2CCCN(CCCCCNC(=O)/C=C/c3ccc(C(F)(F)F)cc3)CC2)cc1Cl` the same measures were 93%, 0% and 21%.
Regarding `OCCN1CCN(C(=S)NC2CCCCC2)CC1`, the Inhibition in experiment [1] turned out to be 93%; in experiment [2] it was 0%; in experiment [3], 49%.
`Cc1[nH]c(C)c(-c2ccc(OCCSc3ccncc3)cc2)c(=O)c1Br`: the Inhibition in experiment [1] is reported as 95%; in experiment [2] it was 95%; in experiment [3], 0%.
For the compound `CCCCNCc1ccc(-c2nc(CN(CCCN3CCN(C)CC3)C(=O)Nc3cccc(Cl)c3)cs2)cc1.O=C(O)C(F)(F)F`, the Inhibition in experiment [1] was 99%; in experiment [2] it was 73%; in experiment [3], 35%.
`Cc1cc(C(=O)Nc2nc(-c3ccccn3)nc3ccsc23)no1`: the Inhibition in experiment [1] turned out to be 98%; in experiment [2], 90%; in experiment [3], 44%.
In the case of `CN1CCCN(Cc2ccc(-c3cccc(NC(=O)c4ccc(C#N)cc4)c3)cc2)CC1.O=C(O)C(F)(F)F`, the Inhibition came to 100% in experiment [1], 26% in experiment [2] and 29% in experiment [3].
For `Br.Cc1cc(F)ccc1Nc1nc(N(C)c2ccccc2)c2cccc(O)c2n1`, the Inhibition stood at 92% in experiment [1], 81% in experiment [2] and 38% in experiment [3].
Taken in the same sequence, the figures for `Fc1cccc(Nc2nc(NCCc3ccc(Cl)cc3)nc(Nc3cccc(F)c3)n2)c1` were 93%, 30% and 0%.
In the case of `O=C(/C=C/c1ccc2ccccc2c1)NCC1(c2ccc(-c3ccccc3)cc2)CCOCC1`, the Inhibition in experiment [1] came to 95%; in experiment [2], 34%; in experiment [3] it was 9%.
For `Cc1cc2nc(N/C(N)=N/C(=O)NC3CCCCC3)nc(C)c2cc1C` the same measures were 94%, 98% and 20%.
For `Cc1c2c(nn1-c1ccccc1)C(c1ccccc1)N(c1ccccc1)C2=O` (stereo not drawn) the same measures were 92%, 96% and 42%.
Turning to `CCOC(=O)c1c(C)n(-c2ccccc2)c2ccc(OC(=O)c3ccc(S(=O)(=O)N(CC)CC)cc3)cc12`, the Inhibition in experiment [1] was 94%; in experiment [2], 63%; in experiment [3], 0%.
For the compound `COc1cc(SC)c(Br)cc1-c1nc2ccncc2[nH]1`, the Inhibition in experiment [1] was 91%; in experiment [2] it was 9%; in experiment [3], 5%.
As to `Cc1cc(Nc2ccccc2)nc(Nc2ccccc2C)n1.Cl`, the Inhibition in experiment [1] worked out at 85%; in experiment [2], 27%; in experiment [3], 8%.
Take `Cc1[nH]c(C)c(-c2ccc(-c3ccc(OC(F)(F)F)cc3)nc2)c(=O)c1Br`: the Inhibition in experiment [1] was found to be 97%; in experiment [2] it was 97%; in experiment [3], 26%.
In the case of `Cc1ccc(NC(=O)c2ccc3ncccc3c2)cc1OC1CCN(Cc2ccco2)C1.O=C(O)C(F)(F)F` (stereo not drawn), the Inhibition in experiment [1] came to 86%; in experiment [2] it was 42%; in experiment [3], 9%.
Take `C=CCOC(=O)N1CCC(CNCc2ccc(-c3cccc(-c4nc5cccc(C)c5[nH]4)c3)cc2)C1.O=C(O)C(F)(F)F` (stereo not drawn): the Inhibition in experiment [1] came out at 100%; in experiment [2] it was 99%; in experiment [3], 25%.
In the case of `Cc1cc(C2CCN(CCCCNC(=O)c3ccc(-c4ccc(C#N)cc4)cc3)CC2)c(C)cc1OCCO`, the Inhibition in experiment [1] was 96%; in experiment [2], 68%; in experiment [3] it was 20%.
As to `Cn1cncc1C(=O)Nc1ccc(-c2cccc(-c3nc4cc(F)ccc4[nH]3)c2)cc1`, the values for the Inhibition in experiment [1], in experiment [2] and in experiment [3] were 100%, 23% and 5%, respectively.
Consider `CN(C)CCOc1ccc2c(c1)CN(C)CC2c1ccccc1.Cl` (stereo not drawn), for which the values for the Inhibition in experiment [1], in experiment [2] and in experiment [3] were 91%, 0% and 15%, respectively.
Turning to `CN1c2ccc([N+](=O)[O-])cc2C(C)(C)C12C=Cc1cc(Br)cc([N+](=O)[O-])c1O2` (stereo not drawn), the values for the Inhibition in experiment [1], in experiment [2] and in experiment [3] were 100%, 99% and 0%, respectively.
Taken in the same sequence, the figures for `c1ccc(-c2nc(NC3CCCCC3)cc(C3CC3)n2)nc1` were 97%, 76% and 35%.
In the case of `COc1ccc(C2CC(=O)C3=C(C2)NC(C)=C(C(=O)OC2CCCC2)C3c2ccc(O)cc2)cc1OC` (stereo not drawn), the Inhibition was determined as 97% in experiment [1], 92% in experiment [2] and 0% in experiment [3].
Taken in the same sequence, the figures for `COc1cccc(NC(=O)Nc2c(-c3cccc(C(F)(F)F)c3)c(C(F)(F)F)nn2C)c1` were 93%, 30% and 2%.
Taken in the same sequence, the figures for `O=S(=O)(c1ccccc1C(F)(F)F)C1CC2CCC(C1)N2S(=O)(=O)c1ccc(Cl)c(C(F)(F)F)c1` (stereo not drawn) were 97%, 99% and 4%.
With `Cc1ccc(C(=O)Nc2ccc(Nc3ccnc4cc(-c5ccccn5)ccc34)cc2O)cc1.Cl`, the Inhibition in experiment [1], in experiment [2] and in experiment [3] was 100% in each case.
As to `CCCCc1cc(NCC)nc(Nc2ccc(OC)cc2)n1`, the Inhibition in experiment [1] was 85%; in experiment [2], 32%; in experiment [3], 30%.
`Cc1noc(C)c1-c1ccc2c(Nc3ccc(C#N)cc3)c(C(N)=O)cnc2c1`: the Inhibition in experiment [1] was determined as 97%; in experiment [2] it was 73%; in experiment [3], 6%.
Regarding `CC(C)C(NC(=O)c1c(F)cccc1F)C(=O)Nc1ccc(Cc2nc3ccccc3s2)cc1` (stereo not drawn), the Inhibition in experiment [1] amounted to 86%; in experiment [2], 55%; in experiment [3], 0%.

(Values after ChEMBL document CHEMBL1157539, “Thousands of chemical starting points for antimalarial lead identification” (Nature, 2010).)
